Inconclusive results are not listed. Active and inactive are the calls of the source. Unless noted, the call rests on the fitted dose curve; in most records, active means well fitted curve in the direction sought with a large enough effect in the repeat runs; inconclusive means weak or mixed curves; inactive means no such curve, though single readings can be large; an effect the other way counts as inactive or inconclusive.
Columns and labels:
[1] = A CellTox Green Cytotoxicity Assay to monitor cytotoxicity in HEK293 cells - 32 hour (AID 1224881); further: nearly all actives have a fitted effect of over 40% in size
Summary of the method: (§1)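 Fluorescence from a DNA-binding dye excluded by viable cells was measured repeatedly in the same HEK293 wells (600 cells/well) during continuous compound exposure at 37 C. Each assay gives one read point: 0, 8, 16, 24, 32 or 40 h.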

[2] = A CellTox Green Cytotoxicity Assay to monitor cytotoxicity in HepG2 cells - 0 hour (AID 1224882); further: nearly all actives have a fitted effect of over 35% in size
Summary of the method: (§2)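 Real-time cytotoxicity: fluorescence of a cell-impermeant cyanine dye binding DNA of dead HepG2 cells, measured repeatedly (0–40 h) during compound exposure at 37 C. Cells seeded 600/well with reagent, dosed after 5 h.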

[3] = A CellTox Green Cytotoxicity Assay to monitor cytotoxicity in HepG2 cells - 32 hour (AID 1224883); further: nearly all actives have a fitted effect of over 50% in size
Summary of the method: as §2

[4] = A CellTox Green Cytotoxicity Assay to monitor cytotoxicity in HEK293 cells - 8 hour (AID 1224884); further: nearly all actives have a fitted effect of over 35% in size
Summary of the method: as §1

[5] = qHTS RealTime-Glo MT Cell Viability Assay in HepG2 cells - 16 hour (AID 1224885); further: nearly all actives have a fitted effect of over 50% in size
Summary of the method: (§3)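 Tox21 10K library screened in qHTS format on HepG2 cells carrying RealTime-Glo reagents. Compounds were added after a 5 h preincubation, and the luminescent signal from continuous culture was measured repeatedly during 40 h treatment.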

[6] = qHTS RealTime-Glo MT Cell Viability Assay in HEK293 cells - 24 hour (AID 1224886); further: top concentration of the series differs between compounds; nearly all actives have a fitted effect of over 50% in size
Summary of the method: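 Luminescence generated by NanoLuc from substrate produced by living HEK293 cells served as the viability signal. Each value reflects the reading at its stated time point during continuous 40 h compound exposure at 37 C.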

[7] = qHTS RealTime-Glo MT Cell Viability Assay in HEK293 cells - 8 hour (AID 1224887); further: top concentration of the series differs between compounds; nearly all actives have a fitted effect of over 50% in size
Summary of the method: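 Luminescence, which tracks viable cell number through reduction of the prosubstrate to a NanoLuc substrate, was read over continuous 37 C culture. Cells (600/well) were premixed with reagent and rested 5 h before 23 nL of compound in DMSO was pinned.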

[8] = A CellTox Green Cytotoxicity Assay to monitor cytotoxicity in HEK293 cells - 16 hour (AID 1224888); further: nearly all actives have a fitted effect of over 35% in size
Summary of the method: as §1

[9] = qHTS RealTime-Glo MT Cell Viability Assay in HepG2 cells - 0 hour (AID 1224889); further: nearly all actives have a fitted effect of over 50% in size
Summary of the method: as §3

[10] = A CellTox Green Cytotoxicity Assay to monitor cytotoxicity in HepG2 cells - 8 hour (AID 1224890); further: nearly all actives have a fitted effect of over 45% in size
Summary of the method: as §2

[11] = qHTS assay to identify small molecule antagonists of the estrogen receptor alpha (ER-alpha) signaling pathway using the BG1 cell line in the presence of 0.1 nM 17-beta-estradiol - cell viability counter screen (AID 1259241); further: nearly all actives have a fitted effect of over 40% in size
Summary of the method: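 CellTiter-Fluor read (30 min, 37C) on ER-alpha/ERE-luc VM7Luc4E2 cells; 22 hr compound treatment; agonist 0.1 nM E2 final; same-well multiplex.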

[12] = qHTS assay to identify small molecule antagonists of the androgen receptor (AR) signaling pathway using the MDA cell line in the presence of 0.5 nM R1881 - cell viability counter screen (AID 1259242); further: nearly all actives have a fitted effect of over 45% in size
Summary of the method: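 Live-cell protease activity was measured by CellTiter-Fluor fluorescence after 30 min. Before that, MDA-kb2 MMTV-luciferase cells had 16 hr at 37C without CO2, exposed to test compounds and 0.5 nM R1881 final.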

[13] = qHTS assay to identify small molecule phospholipidosis (PLD) inducers (AID 1259344; active means well fitted curve in the direction sought with a large enough effect; an effect the other way counts as inactive or inconclusive)
Summary of the method: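 Accumulated phospholipid, stained red by LipidTOX during 24 h compound treatment of HepG2 cells at 37 C, is quantified from images as pit number and intensity, normalised per cell using Hoechst-stained nuclei.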

[14] = qHTS assay to identify small molecule HDAC inhibitors (AID 1259364); further: top concentration of the series differs between compounds; nearly all actives have a fitted effect of over 45% in size
Summary of the method: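 Luminescence read after 30 min room-temperature HDAC-Glo incubation measures cellular class I/II HDAC activity. Compounds were applied for 2 hr at 37 C to HCT-116 wild-type cells seeded the day before.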

[15] = qHTS assay to identify small molecule HDAC inhibitors - cell viability counter screen (AID 1259365)
Summary of the method: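 To flag cytotoxic hits, 1,500 wild-type HCT-116 cells per well, plated the day before, receive test compounds for 2hr at 37 C before CellTiter-Glo reagent and a luminescence read.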

[16] = qHTS assay to identify small molecule agonists of the sonic hedgehog signaling (Shh) pathway - cell viability counter screen (AID 1259366); further: nearly all actives have a fitted effect of over 50% in size
Summary of the method: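 Fluorescence from CellTiter-Fluor reports live cells in this counter screen. NIH/3T3-derived Gli1-Luc reporter cells receive test compounds for 24hr at 37C; reagent goes in at 23hr.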

[17] = qHTS assay to identify small molecule agonists of the sonic hedgehog signaling (Shh) pathway (AID 1259368; calls by dose curve;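 further: NIH/3T3-derived 3T3Gli1-Luc cells carrying a stable Gli1-driven firefly luciferase reporter; series mostly up to about 92 µM; nearly all actives have a fitted effect of over 15% in size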)
Summary of the method: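 Luminescence was read after 30 min at room temperature with luciferase reagent. Before that, 3T3Gli1-Luc cells (NIH/3T3 clone, stable Gli1-Luc reporter; 2,000/well) were exposed to compounds for 24 hr at 37C, 5% CO2, compounds being added 4 hr post-plating.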

[18] = biological target: Estrogen receptor (Homo sapiens) (UniProt P03372); assay: qHTS assay to identify small molecule antagonists of the estrogen receptor alpha (ER-alpha) signaling pathway using the BG1 cell line in the presence of 0.1 nM 17-beta-estradiol (AID 1259244); further: nearly all actives have a fitted effect of over 50% in size
Estrogen receptor (Homo sapiens), sequence (P03372 whole entry, looked up): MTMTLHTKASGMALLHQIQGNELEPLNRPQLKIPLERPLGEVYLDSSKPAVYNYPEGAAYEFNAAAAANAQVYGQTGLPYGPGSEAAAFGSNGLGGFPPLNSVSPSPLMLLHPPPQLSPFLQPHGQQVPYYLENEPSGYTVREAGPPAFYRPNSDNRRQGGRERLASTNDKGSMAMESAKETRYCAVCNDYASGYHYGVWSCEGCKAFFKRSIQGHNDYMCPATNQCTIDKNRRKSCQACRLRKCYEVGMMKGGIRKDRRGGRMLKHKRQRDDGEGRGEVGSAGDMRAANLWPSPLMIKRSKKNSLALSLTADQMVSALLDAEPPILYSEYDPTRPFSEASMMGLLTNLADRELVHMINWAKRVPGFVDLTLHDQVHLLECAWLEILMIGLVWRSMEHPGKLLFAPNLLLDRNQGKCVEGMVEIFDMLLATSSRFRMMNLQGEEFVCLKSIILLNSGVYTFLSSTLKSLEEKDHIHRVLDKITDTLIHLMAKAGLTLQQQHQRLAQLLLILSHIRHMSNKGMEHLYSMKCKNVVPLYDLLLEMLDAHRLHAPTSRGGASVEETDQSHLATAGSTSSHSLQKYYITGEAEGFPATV
Summary of the method: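 Luciferase luminescence (ONE-Glo, 30 min at room temperature) was read after 22 hr at 37C exposure to compounds plus 17beta-estradiol at 0.1 nM final. Cells were VM7Luc4E2 with endogenous ER-alpha and an ERE-driven luciferase, pre-cultured 5 days in hormone-depleted medium.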

[19] = qHTS assay to identify small molecule antagonists of the sonic hedgehog signaling (Shh) pathway - cell viability counter screen (AID 1259367); further: nearly all actives have a fitted effect of over 55% in size
Summary of the method: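 CellTiter-Fluor signal in conditioned medium-stimulated 3T3 Gli1-Luc cells, 23 hr compound exposure, 37C.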

Measured: Potency

CC(=O)Nc1ccc(/C=N/NC(N)=S)cc1
not listed: [18] | [19]
inactive: all other assays above

Nc1ccc(C(=O)N2CC3CC(CN(Cc4ccccc4)C3)C2)cc1
not listed: [13]
inactive: all other assays above

CC(C)c1ccccc1C(C)C
not listed: [13] | [18]
inactive: all other assays above

CC(=O)c1c(C)c([N+](=O)[O-])c(C(C)(C)C)c([N+](=O)[O-])c1C
not listed: [13] | [14] | [18]
inactive: all other assays above

N[C@H]1C(O)O[C@H](CO)[C@H](O)[C@@H]1O (stereo partly specified)
not listed: [13]
inactive: all other assays above

N#CCc1cccc(C(F)(F)F)c1
not listed: [10] | [13]
inactive: all other assays above

CCCCCCCCN(C)C
not listed: [13]
inactive: all other assays above

— PubChem BioAssay (Tox21)
